Laboratory results from PubChem BioAssay AID485364 (National Center for Advancing Translational Sciences (NCATS), 2010).
Among all 360,000 compounds or so, about 11,000 (3.1%) were called active. Roughly 4% stayed inconclusive and do not appear here. Calls come from the whole dose curve; as a rule, active = well fitted inhibition curve with a large enough effect; inconclusive = small, poorly fitted or top-dose-only effect; inactive = no such curve, though single readings can be large or run the other way. For the sample, actives were picked, then their nearest neighbours and some compounds at random.

The molecules below were run against Schistosoma mansoni thioredoxin glutathione reductase (TGR) (UniProt Q962Y6) (assay: qHTS Assay for the Inhibitors of Schistosoma Mansoni Peroxiredoxins). Conditions: purified TGR, DTNB reduction, TNB absorbance 405 nm; series mostly up to 114 µM; activity change, negative = inhibition: at the top concentration.
How it was run: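 First, TGR (20 nM dispensed) and NADPH were mixed with compound. Second, a 15 min room-temperature incubation followed. Third, further NADPH and then DTNB were added to start the reaction. Finally, TNB absorbance was monitored kinetically.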
% is set by controls: 0 for no effect and ±100 for the full control effect; potency is the fitted concentration of half-maximal effect.
Note: nearly all actives have a fitted effect of over 60% in size.

| SMILES | activity change, negative = inhibition | Potency |
| --- | --- | --- |
| NS(=O)(=O)c1ccc(NC(=S)NC(=O)c2cccc(Br)c2)cc1 |  | 15.8 µM (active) |
| COc1ccc(CNc2nc(-c3ccccc3)nn2C(=O)c2ccccc2OC)cc1 | 21.4% (inactive) |  |
| Cc1nnc(NC(=O)c2ccc3nccnc3c2)s1 | -3.57% (inactive) |  |
| Cc1cc(C)cc(OCC(=O)Nc2c(C(=O)c3ccccc3)oc3ccccc23)c1 | -3.12% (inactive) |  |
| Cc1ccc(S(=O)(=O)NCC(C)NS(C)(=O)=O)cc1 (stereo not drawn) | -8.27% (inactive) |  |
| COc1ccc(OCCC(=O)c2ccc(OC)cc2)cc1 |  | 1.78 µM (active) |
| CN(C(=O)c1ccc2c(c1)N(Cc1cccc(Cl)c1)C(=O)c1ccccc1S2=O)C1CCCCC1 (stereo not drawn) | 13.3% (inactive) |  |
| CCc1ccc(N2C(=O)CN(S(=O)(=O)CC)CC2(C)C(=O)NC2CCCCC2)cc1 (stereo not drawn) | -1.55% (inactive) |  |
| COc1ccccc1-c1cc(C(F)(F)F)nc(S(=O)(=O)CCCC(=O)Nc2ccc(F)cc2F)n1 | -34.2% (inactive) |  |
| C=CCn1c(SCc2c(C)noc2C)nc2sc3c(c2c1=O)CCC(C)C3 (stereo not drawn) | 5.66% (inactive) |  |
| CC[N+](C)(CC)CCC[n+]1c(-c2ccccc2)c2cc(N)ccc2c2ccc(N)cc21 |  | 39.8 µM (active) |
| CCCCOc1ccc(C(C)(O)CCN2CCOCC2)cc1 (stereo not drawn) | 12.9% (inactive) |  |
| CCc1cccc(C)c1NC(=O)COC(=O)CNC(=O)c1cccs1 | -1.2% (inactive) |  |
| Cc1nnc(N2CCC(C(=O)Nc3ccc(F)cc3)CC2)c2nn(-c3ccc(Cl)cc3)c(C)c12 | 0.308% (inactive) |  |
| CC(C)CNC(=S)NC(=O)c1ccc(Cl)cc1 |  | 50.1 µM (active) |
| O=C(CSc1nc2c(c(=O)[nH]1)CN(Cc1ccc3c(c1)OCO3)CC2)Nc1cc(F)ccc1F | -9.35% (inactive) |  |
| COc1ccc(NC(=O)CCc2nnc3n(CC(C)C)c(=O)c4ccccc4n23)cc1OC | 2.05% (inactive) |  |
| COc1ccccc1-c1cc(C(F)(F)F)nc(S(=O)(=O)CCCC(=O)Nc2cc(C)ccc2O)n1 | -34.7% (inactive) |  |
| CCCCN=C1N/C(=C\c2ccco2)C(=O)N1c1ccccc1 |  | 20 µM (active) |
| O=C(c1ccc2c(c1)N(Cc1ccccc1F)C(=O)c1ccccc1S2(=O)=O)N1CCOCC1 | -5.87% (inactive) |  |
| O=C(Nc1ccccc1)O/N=C1\CCCCC1c1ccc([N+](=O)[O-])cc1[N+](=O)[O-] (stereo not drawn) | 8.17% (inactive) |  |
| CCOC(=O)N1CCc2c(sc3c2c(=O)n(Cc2ccccc2)c(=O)n3CC(=O)Nc2cccc(C)c2)C1 | -0.288% (inactive) |  |
| O=C(CSCc1cnn(-c2ccccc2)c1-n1cccc1)NCc1ccc(Cl)cc1 | -13.6% (inactive) |  |
| Cc1ccc(NC(=O)/C(=C\c2ccccc2)NC(=O)c2ccco2)cc1 | -2.41% (inactive) |  |
| CC(C)C(NC(=O)c1ccc(Cl)cc1)C(=O)O (stereo not drawn) | -11.7% (inactive) |  |
| COc1ccc(N2CCN(C(c3cc4ccc(C)cc4[nH]c3=O)c3nnnn3C3CCCC3)CC2)cc1 (stereo not drawn) | -25.8% (inactive) |  |

| SMILES | activity change, negative = inhibition | Potency |
| --- | --- | --- |
| CC(=O)CCS(=O)(=O)c1ccc(C)c(C)c1 |  | 50.1 µM (active) |
| Cc1ccc(-c2csc(N(Cc3ccco3)C(=O)c3cccs3)n2)cc1 | 2.38% (inactive) |  |
| O=C(CSc1cccc2cccnc12)N/N=C/c1cccnc1 | 10.9% (inactive) |  |
| COc1cccc(NC(=O)c2csnn2)c1 | -7.81% (inactive) |  |
| COc1ccccc1N1CCN(c2ccc(=O)n(CC(=O)NCc3ccc(OC(C)C)cc3)n2)CC1 | -0.678% (inactive) |  |
| COc1ccccc1N1CCN(C(CNC(=O)Oc2ccccc2)c2cccnc2)CC1 (stereo not drawn) | 0.19% (inactive) |  |
| CC(=O)c1c(C)n(S(=O)(=O)c2ccc(Cl)cc2)c2ccc(NS(=O)(=O)c3ccc(Cl)cc3)cc12 | -17.9% (inactive) |  |
| Cc1cccc(-n2ncc(C(=O)N3CCc4ccccc4C3)c2C2CCN(C(=O)OC(C)(C)C)CC2)c1 | -1.72% (inactive) |  |
| COc1ccc(NC(=S)NC2CCS(=O)(=O)C2)cc1 (stereo not drawn) | -28.9% (inactive) |  |
| COc1ccc(NC2=CC(=S)NC(C)(C)C2)cc1 |  | 35.5 µM (active) |
| CCc1cc(CNC(=O)CC2C(=O)NCCN2Cc2ccccc2C(F)(F)F)on1 (stereo not drawn) |  | 35.5 µM (active) |
| COc1ccc(C(=O)OCC(=O)N2CC(=O)Nc3ccccc32)cc1Br | 0.0642% (inactive) |  |
| COC(=O)c1ccc(CN2CCN(CCCc3ccccc3)C(CCO)C2)cc1 (stereo not drawn) | -13.6% (inactive) |  |
| Cn1c(SCC(=O)N2CCCC2)nnc1-c1cccs1 | -6% (inactive) |  |
| CCOC(=O)C1(C)NC(c2ccco2)C2C(=O)N(c3ccccc3)C(=O)C21 (stereo not drawn) | -3.96% (inactive) |  |
| COc1cc(Cn2c(N)c(C(=O)NCc3ccco3)c3nc4ccccc4nc32)cc(OC)c1OC |  | 7.08 µM (active) |
| COc1ccc(OCCCC(=O)Oc2ccc(OC)cc2)cc1 | 0.251% (inactive) |  |
| O=C(CCc1nc(CN2CCN(S(=O)(=O)c3ccc(Br)cc3)CC2)no1)N1CCCCC1 | 1.39% (inactive) |  |
| CCOC(=O)c1c(C)oc2nc(C)nc(N3CCN(c4ccc(OC)cc4)CC3)c12 | 0.844% (inactive) |  |
| CC(=O)c1ccc(NS(=O)(=O)c2ccc(-c3cc(C)no3)s2)cc1 | -8.37% (inactive) |  |
| CCn1cc2nc(SCc3ccccc3Cl)n(CCc3ccccc3)c(=O)c2n1 | 9.93% (inactive) |  |
| CCOc1ccccc1NC(=O)c1ccc2c(c1)CCN2S(=O)(=O)c1ccc(C)cc1 | -0.363% (inactive) |  |
| COc1ccc(/C=C/C(=O)NC(=S)N2CCCC(C(N)=O)C2)cc1 (stereo not drawn) | 3.32% (inactive) |  |
| Cc1ccc(Cl)cc1N(C)C(=O)C1CCCN(c2ncnc3onc(-c4ccc(F)cc4)c23)C1 (stereo not drawn) | 6.45% (inactive) |  |
| Cc1ccc(NC(=O)NC(C)c2c(-n3cccc3)sc(C)c2C)c(C)c1 (stereo not drawn) | -2.64% (inactive) |  |
| Cc1ccc(CNC(=O)CCc2c(C)nc3nc(CNC(=O)OC(C)(C)C)nn3c2C)cc1 | -4.1% (inactive) |  |

| SMILES | activity change, negative = inhibition | Potency |
| --- | --- | --- |
| COc1ccc(OCC(=O)OCCN(C)C)cc1 | -8.28% (inactive) |  |
| CC(C)(C)c1ccc(/C=C2\Oc3c(ccc(O)c3CN3CCN(CCO)CC3)C2=O)cc1 |  | 50.1 µM (active) |
| NC(=O)CCN1CCN(S(=O)(=O)/C=C/c2ccccc2)CC1 | -0.515% (inactive) |  |
| Cc1cc(OCC(=O)NCC2(N(C)C)CCCCC2)cc(C)c1Cl | 0.106% (inactive) |  |
| CCc1cccc(CC)c1NC(=S)NCc1ccc2[nH]c(C)cc2c1 | 4.53% (inactive) |  |
| CC(=O)c1ccc(NC(=O)COc2ccccc2-c2nc(-c3ccccc3)no2)cc1 | -3.59% (inactive) |  |
| COCCNC(=O)CSc1nc(-c2ccccc2)[nH]c1-c1ccc(C)cc1 | 4.66% (inactive) |  |
| CCCCN(C(=O)c1nn(C)c(=O)c2ccccc12)c1c(N)n(CCC)c(=O)[nH]c1=O | 0.41% (inactive) |  |
| Cc1cc(NS(=O)(=O)c2ccc(NC(=O)c3ccccc3C)cc2)nc(C)n1 | 2.95% (inactive) |  |
| CCc1nc(-c2cc(S(=O)(=O)N3CCN(c4ccc(OC)cc4)CC3)ccc2OC)no1 | 3.63% (inactive) |  |
| COc1ccccc1C(=O)N/C(=C/c1ccc2c(c1)OCO2)C(=O)Nc1cccc(C(=O)O)c1 | 6.54% (inactive) |  |
| Cc1ccc(-n2c(-c3ccc(Cl)cc3)n[nH]c2=S)cc1 | 7.4% (inactive) |  |
| COc1ccc(CS(=O)/C(Cl)=C(/Cl)C(=O)Nc2ccc(OC)nc2)cc1 (stereo not drawn) |  | 0.447 µM (active) |
| COc1ccc(CCN2C(=O)c3oc4cc(C)cc(C)c4c(=O)c3C2c2ccccc2F)cc1OC (stereo not drawn) | -9.97% (inactive) |  |
| CN(C(=O)CSc1nc2ccc(NC(=O)COc3ccccc3)cc2s1)c1ccccc1 | 0.0897% (inactive) |  |
| C=CCn1c(SCc2csc(C)n2)nc2scc(-c3ccc(C)o3)c2c1=O |  | 7.94 µM (active) |
| O=C1CC[C@H](O)CCN1[C@H](CSc1ccc(Br)cc1)Cc1ccccc1 | -6.32% (inactive) |  |
| Nc1ccccc1SC(C[N+](=O)[O-])c1ccccc1 (stereo not drawn) |  | 17.8 µM (active) |
| Cc1cccc(N2CCN(C(=O)CCn3c(=O)c4cccn4c4cccnc43)CC2C)c1 (stereo not drawn) | -0.636% (inactive) |  |
| O=C(C1=C[C@H](c2ccc(C(F)(F)F)cc2)C[C@H](OCc2ccc(CO)cc2)O1)N1CCN(Cc2ccccc2)CC1 |  | 28.2 µM (active) |
| C=CCn1c(SCC(=O)/C(C#N)=C(\C)N)nc2sc(C)c(C)c2c1=O | 2.71% (inactive) |  |
| Cc1ccc(S(=O)(=O)CC(=O)NC(C)c2ccccc2)cc1 (stereo not drawn) | 0% (inactive) |  |
| Cc1ccc(NC(=O)CSc2nc3c([nH]c4ccccc43)c(=O)n2-c2ccccc2)c(C)c1 | -3.56% (inactive) |  |
| COc1cc2nc(SCc3ccc(F)cc3)n3nc(CCn4c(C)nc5ccccc54)nc3c2cc1OC | 4.89% (inactive) |  |
| CC1CCC(N2CC(=O)N(CCC3=CCCCC3)C(c3ccc(F)cc3)C2=O)CC1 (stereo not drawn) | 5.07% (inactive) |  |
| S=C(NCC1CCCO1)N1CCN(c2ccc(Cl)c(Cl)c2)CC1 (stereo not drawn) | 3.15% (inactive) |  |

| SMILES | activity change, negative = inhibition | Potency |
| --- | --- | --- |
| Cc1cc(OC(=O)c2ccc(Cl)cc2)cc(=O)n1C |  | 44.7 µM (active) |
| CCOc1ccc(C(=O)CCC(=O)Nc2ccncc2)cc1 | -9.7% (inactive) |  |
| COc1ccc(NS(=O)(=O)c2ccc(NC(=S)NC(=O)CC(C)C)cc2)cc1 | -0.834% (inactive) |  |
| CNc1ccc(NC(C)=O)cc1[N+](=O)[O-] | 4.44% (inactive) |  |
| COCC(C)n1c(C)cc(C(=O)COc2ccc(C)nc2[N+](=O)[O-])c1C (stereo not drawn) | 59.1% (inactive) |  |
| COCCn1nnnc1C(c1cc2ccc(OC)cc2[nH]c1=O)N1CCc2ccccc2C1 (stereo not drawn) |  | 44.7 µM (active) |
| Cc1cc(NC(=O)Nc2ccccc2[N+](=O)[O-])no1 | 12.6% (inactive) |  |
| COc1ccc(S(=O)(=O)Nc2cc3c(C(=O)OC(C)C)c(C)oc3c3ccccc23)cc1 | 7.76% (inactive) |  |
| Cc1ccc(-c2nc(CS(=O)(=O)CC(=O)NCc3ccc4c(c3)OCO4)c(C)o2)cc1 |  | 20 µM (active) |
| COc1ccc(-c2nc(Cn3c(=O)cc(C)c4c(C)nn(-c5ccccc5)c43)c(C)o2)cc1OC | 5.92% (inactive) |  |
| CCCCN(C(=O)/C=C/c1ccco1)c1c(N)n(CC(C)C)c(=O)[nH]c1=O |  | 44.7 µM (active) |
| O=C(NC1CC(=O)N(c2ccccc2)C1)c1ccco1 (stereo not drawn) | 8.46% (inactive) |  |
| COc1cccc(-c2nc(CS(=O)(=O)CC(=O)N3CCN(c4cc(C)ccc4C)CC3)c(C)o2)c1 | -0.431% (inactive) |  |
| COC(=O)c1nc(NC(=O)c2ccc(F)cc2)n[nH]1 |  | 28.2 µM (active) |
| C=CCn1c(SCC(=O)Nc2ccc(NC(C)=O)cc2)nc2sc(C)c(C)c2c1=O | -18% (inactive) |  |
| CCCC(NS(=O)(=O)c1ccc(OC)cc1)C(=O)O (stereo not drawn) | 1.05% (inactive) |  |
| O=C1NC(=O)N(c2ccccc2)C(=O)/C1=C/c1ccc([N+](=O)[O-])s1 |  | 5.62 µM (active) |
| CCOC(=O)c1cccc(NC(=O)Cn2cnc3nc4c(cc3c2=O)CCCC4)c1 | 8.05% (inactive) |  |
| COC(=O)c1ccc(OC(=O)c2cnccn2)cc1 |  | 56.2 µM (active) |
| COc1ccccc1C(=O)N/C(=C/c1ccco1)C(=O)Nc1ccc(C(=O)O)cc1 |  | 50.1 µM (active) |
| CCOC(=O)c1c(C)[nH]c(CCC(=O)NCCCN2CCN(c3cccc(Cl)c3)CC2)c1C | -6.57% (inactive) |  |
| COc1cccc(NC(=O)CSC2=Nc3ccccc3C3=NC(CC(=O)NC4CCCCC4)C(=O)N23)c1 (stereo not drawn) | 3.31% (inactive) |  |
| CC(=O)c1ccc(NC(=O)N[C@@H](Cc2ccccc2)C(=O)O)cc1 | 2.42% (inactive) |  |
| COc1ccc2c(C(=O)c3ccc(C)cc3)n(CCC(N)=O)[n+]([O-])c2c1 | 7.84% (inactive) |  |
| O=C(NCCc1ccccc1)c1ccc2c(c1)N(Cc1ccccc1)C(=O)c1ccccc1S2(=O)=O | -6.43% (inactive) |  |
